# “And” between values parts separate entries of the source, which are not always exact repeats. Equal entries are not always repeated. This is one part of the list. Inconclusive results are not listed. The source made the active and inactive calls. Calls come from the whole dose curve; as a rule, active = well fitted inhibition curve with a large enough effect; inconclusive = small, poorly fitted or top-dose-only effect; inactive = flat fitted curve, though single readings scatter.
# Target: Ubiquitin carboxyl-terminal hydrolase 1 (Homo sapiens) (UniProt O94782)
# Assay: Inhibitors of USP1/UAF1: Hit Validation in Primary Assay
# Conditions: Ub-Rhodamine cleavage, fluorescence kinetic read
# From the text: Deubiquitinating enzymes (DUBs) are a class of enzymes that can cleave isopeptide bond formed between the C-terminal carboxylate of ubiquitin and a lysine side-chain amino group on the target protein. Among them, ubiquitin specific proteases (USPs) constitute the largest DUB family. Human USPs are emerging as promising targets for pharmacological intervention because of their connection to a number of human diseases, including prostate, colon and breast cancer (1, 2), pediatric acute lymphoblastic leukemia (3), and familial cylindromatosis (4). The advantage of inhibiting USPs lies in the potential specificity of therapeutic intervention that can lead to better efficacy and reduce nonspecific side effects. […] This miniaturized assay has a fluorescent read-out and is used to screen the NIH Molecular Libraries Small Molecule Repository (MLSMR) in order to identify a small molecule that inhibits USP1. […]
# 3 microliters of reagents (buffer in columns 3 and 4 as negative control and 1nM USP1/UAF1 complex in columns 1, 2, and 5-48) are dispensed into Greiner black solid bottom 1536-well assay plates. […] The plates are immediately centrifuged at 1000 rpm for 15 seconds, and subsequently transferred to a ViewLux high-throughput CCD imager (PerkinElmer) wherein kinetic measurements of fluorescence are acquired using 480 nm excitation/540 nm emission filter set (6 reads every 60 seconds, see Table 1). […]
# Ubiquitin carboxyl-terminal hydrolase 1 (Homo sapiens), sequence (O94782 whole entry, looked up): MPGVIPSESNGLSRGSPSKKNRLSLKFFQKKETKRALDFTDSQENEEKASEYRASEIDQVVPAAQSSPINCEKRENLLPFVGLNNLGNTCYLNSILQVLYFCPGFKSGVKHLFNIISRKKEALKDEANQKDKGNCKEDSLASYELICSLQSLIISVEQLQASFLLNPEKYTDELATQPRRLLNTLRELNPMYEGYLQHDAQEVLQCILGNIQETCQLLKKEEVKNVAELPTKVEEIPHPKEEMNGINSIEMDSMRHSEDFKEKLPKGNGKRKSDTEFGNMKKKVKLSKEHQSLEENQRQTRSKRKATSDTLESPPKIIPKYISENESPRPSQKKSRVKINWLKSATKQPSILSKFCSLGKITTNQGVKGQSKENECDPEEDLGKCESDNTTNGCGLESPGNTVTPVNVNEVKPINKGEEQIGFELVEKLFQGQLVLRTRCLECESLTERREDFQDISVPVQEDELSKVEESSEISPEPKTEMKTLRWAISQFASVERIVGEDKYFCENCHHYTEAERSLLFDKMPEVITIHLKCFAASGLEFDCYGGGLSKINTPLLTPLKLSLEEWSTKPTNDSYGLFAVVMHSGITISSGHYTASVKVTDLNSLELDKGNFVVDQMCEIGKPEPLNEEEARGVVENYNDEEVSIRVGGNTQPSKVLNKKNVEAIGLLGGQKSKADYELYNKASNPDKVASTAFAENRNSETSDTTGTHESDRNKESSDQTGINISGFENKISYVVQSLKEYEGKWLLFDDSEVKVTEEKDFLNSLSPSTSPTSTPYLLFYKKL
compound,measurement,value
CC(C)c1ccc2c(c1)c(SC(C)(C)C)c(CC(C)(C)C(=O)O)n2Cc1ccc(Cl)cc1,Potency,66.3 µM (active) and 41.8 µM (active)

# Reference: PubChem BioAssay AID540327 (National Center for Advancing Translational Sciences (NCATS), 2011)
